Rce1 inh = yeast Rce1p protease inhibitors, primary screen, biochemical, fluorescence, cell-free homogeneous; CAAX prenyl protease 2 (Saccharomyces cerevisiae (strain ATCC 204508 / S288c)), Q03530; yeast membranes, quenched prenylated peptide cleavage fluorescence; calls only; 290,000 compounds, 0.27% hits;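 active = fall in fluorescence gain of 50% or more versus controls, with final raw signal at or below 3038400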;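 also: plate controls were neutral control wells for no effect and wells lacking membranes for full effect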
Target sequence (Q03530 whole entry, looked up): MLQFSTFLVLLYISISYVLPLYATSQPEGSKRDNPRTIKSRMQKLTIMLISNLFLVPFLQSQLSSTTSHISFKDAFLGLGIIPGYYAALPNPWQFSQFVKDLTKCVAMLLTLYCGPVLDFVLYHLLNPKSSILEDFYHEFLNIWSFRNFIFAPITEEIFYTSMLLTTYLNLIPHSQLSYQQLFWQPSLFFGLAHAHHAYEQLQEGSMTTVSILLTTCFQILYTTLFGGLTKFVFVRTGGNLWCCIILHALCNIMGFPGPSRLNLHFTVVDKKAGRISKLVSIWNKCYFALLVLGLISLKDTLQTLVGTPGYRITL
PfHsp90 set2 = growth inhibition of PfHsp90-expressing yeast, primary screen, antimalarial PfHsp90 inhibitor project, S. cerevisiae, BacTiter-Glo luminescence, single point, set 2. BacTiter-Glo ATP, 48 h; yeast lacking PDR1 and PDR3 efflux regulators. inhibition, % at 9.4 µM. 310,000 compounds, 0.32% hits. AID 504621, 2011;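 active = every replicate shows inhibition above about 80%, whatever the replicate mean, limit read from the data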;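 also: 0% = DMSO neutral controls and 100% = 20 µM radicicol positive controls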
TIM10 inh = growth inhibitors of isogenic TIM10 control yeast, primary screen, counter-screen for tim10-1 yeast inhibitor project, luminescence, uHTS; S. cerevisiae TIM10 strain growth, BacTiter-Glo luminescence, 24 h; 330,000 compounds, 1.4% hits; inhibition, % at 10 µM; AID 463195, 2010;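 active = inhibition of 40% or more at the single tested concentration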;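 also: wild-type TIM10 isogenic control strain grown at permissive 25 °C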
tim23-1 inh = growth inhibitors of tim23-1 mutant yeast, primary screen, luminescence, uHTS; S. cerevisiae tim23-1 growth, BacTiter-Glo luminescence, 24 h; 330,000 compounds, 1.3% hits; inhibition, % at 20 µM;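 active = growth inhibition of the mutant yeast at or above 50%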;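 also: temperature-sensitive mutant grown at 25 °C; plate controls were DMSO-treated mutant yeast for no effect and medium wells lacking yeast for full effect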
tim10-1 inh = growth inhibitors of tim10-1 mutant yeast, primary screen, luminescence, uHTS; S. cerevisiae tim10-1 ts strain growth, BacTiter-Glo, 24 h; inhibition, % at 20 µM; 330,000 compounds, 2.2% hits; AID 463190, 2010;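 active = inhibition of at least 40%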;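 also: mutant grown at 25 °C; 0% = DMSO wells with yeast and 100% = wells holding no yeast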
tim23-1 conf = tim23-1 mutant yeast growth inhibitors, confirmation, luminescence, single concentration. shares compounds with tim23-1 inh. inhibition, % at 20 µM. 4,400 compounds, 83% hits. S. cerevisiae tim23-1 growth, BacTiter-Glo luminescence, 24 h;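 active = inhibition above about 39% in either of two replicate wells at 20 µM, limit read from the data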;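 also: temperature-sensitive tim23-1 mutant grown at 25 °C; 0% = DMSO wells with yeast and 100% = medium wells without yeast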
* marks the source's active call; other numbers are inactive results; i = inactive; / = not tested or not shown. Compounds with a hit are over-represented: about 3.7% of the library has one in this group of screens.

SMILES | Rce1 inh | PfHsp90 set2 | TIM10 inh | tim23-1 inh | tim10-1 inh | tim23-1 conf
O=c1c(-c2ccc(O)cc2)coc2cc(O)cc(O)c12 | i | 11 | -7 | 17 | 24 | /
CCOc1cc2c3c(c1)C(C)=CC(C)(C)N3C(=O)C2=O | i | 40 | 14 | 56* | 11 | 56*
CCN(CC)c1ccc2c(C)c(Cl)c(=O)oc2c1 | i | 12 | 27 | 50* | 9 | 53*
Cc1ccc(C(=O)NC(=S)NCc2ccccc2)cc1 | i | 5 | -11 | 52* | 22 | 42*
COc1cc(SC)ccc1C(=O)Nc1ccc2c(c1)CCC2 | i | -1 | 5 | 51* | 30 | 39*
Clc1ccc(-c2cn3cccnc3n2)cc1 | i | -125 | 1 | 53* | 6 | 35
O=S(=O)(Nc1nc2ccccc2nc1Cl)c1cccc(C(F)(F)F)c1 | / | 4 | -12 | 25 | 21 | /
CCOc1ccc(-c2nc(N)ncc2-c2ccc(Cl)cc2)c(O)c1 | i | 3 | 10 | 54* | 23 | -21
N/C(=N\OC(=O)COc1ccc2ccccc2c1)c1ccncc1 | i | 7 | 18 | -2 | 11 | /
O=C(Nc1ccc(OC(=O)c2ccco2)cc1)c1ccco1 | i | 6 | 29 | 35 | -8 | /
CCOC(=O)NNc1ccccc1 | i | -14 | -41 | 4 | -32 | /
O=C(Nc1cccc(S(=O)(=O)NC2=NCCC2)c1)c1ccc(=O)[nH]c1 | / | -14 | 3 | 15 | 6 | /
O=C(Nc1cccc(Cl)c1)C1CCCCC1 | / | 4 | 33 | 66* | 25 | 69*
O=S(=O)(Nc1ccc(-c2csc(-c3ccccc3)n2)cc1)c1ccccc1 | i | 71 | 25 | 50* | 22 | 39
CC(=O)NCc1ccc(S(=O)(=O)N/N=C/c2ccc(N(C)C)cc2)cc1 | i | -24 | 6 | 4 | 0 | /
CCOC(=O)C(=CNNc1ccccc1)C(=O)OCC | i | -30 | 20 | 52* | 40 | 79*
O=C(Nc1nc2ccccc2[nH]1)c1ccc(OC(F)F)cc1 | / | 20 | 24 | 63* | -16 | 59*
Cc1ccc(S(=O)(=O)N2CCC(C(=O)OCC(=O)NC(C)c3ccc(F)cc3)CC2)cc1C (stereo not given) | / | -5 | 9 | 19 | 20 | /
CCOc1ccc(CNC2CCCCCCC2)cc1OC | i | 17 | -11 | 5 | 4 | /
CC(C)N(C(=O)CSc1nc2ccccc2n1Cc1ccccc1)C(C)C | / | / | 22 | 19 | 21 | /
N/C(CC(=O)Nc1ccc(F)cc1F)=N\OC(=O)c1cccs1 | i | 19 | 30 | 61* | 34 | 40*
Cc1ccc(Nc2nc(-c3cccnc3)nc3ccccc23)cc1 | i | -17 | -13 | 56* | 26 | 56*
CC(=O)c1c(C)[nH]c(C(=O)NC(C)c2ccccc2)c1C (stereo not given) | i | -5 | -1 | 10 | 16 | /
O=c1oc(-c2ccccc2[N+](=O)[O-])nc2ccccc12 | i | 10 | 14 | 55* | 32 | 51*
COC(=O)c1c(C)cc(O)c(C=O)c1O | i | 0 | 0 | 56* | 9 | 45*
SMILES | Rce1 inh | PfHsp90 set2 | TIM10 inh | tim23-1 inh | tim10-1 inh | tim23-1 conf
CC(C)(C)C(=O)C1=C(O)C(=O)N(c2ccccc2)C1c1ccccc1 (stereo not given) | i | 19 | -3 | 15 | 5 | /
O=C(COc1ccccc1/C=C1\SC(=O)NC1=O)Nc1ccccc1 | i | -18 | 13 | 25 | 18 | /
CC(C)(C)NC(=O)CN(C(=O)CS(=O)CC(=O)Nc1ccc(F)cc1)c1ccc2c(c1)OCCO2 (stereo not given) | i | -35 | -2 | 5 | 12 | /
O=C(CCc1ccccc1)Oc1ccccc1[N+](=O)[O-] | / | / | 36 | 57* | 30 | 67*
O=C(Nc1nccs1)c1ccc(S(=O)(=O)c2ccccc2)cc1 | i | 4 | 4 | -6 | 7 | /
Cn1nc(C(F)(F)F)cc1Oc1ncc(C(F)(F)F)cc1Cl | i | -96 | 5 | -5 | 4 | /
CCc1ccc2c(c1)C1(C(=O)N2)N2CCCC2C(C(=O)c2ccc3ccccc3c2)C12C(=O)Nc1ccccc12 (stereo not given) | i | 20 | 33 | 34 | 38 | /
Oc1ccccc1-c1cc(-c2ccccc2)n[nH]1 | / | 38 | 18 | 71* | -9 | 60*
COc1c(Br)cc(/C=N/n2c(-c3ccccc3)n[nH]c2=S)c(O)c1Br | i | -1 | 37 | 62* | 26 | 60*
C=CCn1c(=O)c2ccccc2n2c(SCC(=O)NC)nnc12 | i | -3 | -23 | -1 | 10 | /
O=C(O)C/C=C(/NC(=O)OCc1ccccc1)C(=O)OCc1ccccc1 | i | 4 | 14 | 11 | 9 | /
O=C(OCc1ccccc1)c1ccc2c(c1)-c1ccccc1C2=O | i | -24 | 8 | 18 | 27 | /
O=C(O)Cc1sc(NC2CCCCC2)nc1-c1ccc(Cl)cc1 | i | 5 | 13 | 12 | -3 | /
CN(CCc1cn[nH]c1)Cc1nc(Cc2ccccc2F)no1 | i | 13 | 17 | 1 | 12 | /
Cc1ccc(-c2nc3c(c(=O)c4ccccc4n3C)c(=O)n2-c2ccc(F)cc2)cc1 | i | 5 | -7 | 9 | -18 | /
C=CCn1cc(C(=O)N2CCN(CC)CC2)c(=O)c2cc(S(=O)(=O)N(CC)CC)ccc21 | i | 47 | 5 | 14 | -15 | /
O=C1CCC/C(=N/NC(=O)C2CCN(S(=O)(=O)c3cccs3)CC2)C1 | i | 21 | 4 | 10 | 9 | /
COc1cccc2c1C(=O)c1c(O)c3c(c(O)c1C2=O)C[C@@](O)(C(=O)CO)C[C@@H]3O[C@H]1C[C@H](N)[C@H](O)[C@H](C)O1 | i | 23 | -6 | 52* | 11 | 44*
CC(Sc1ccc(Cl)cc1)C(=O)NCC(c1ccco1)N1CCCCC1 (stereo not given) | i | 17 | -6 | 1 | -4 | /
CCOc1ccc(-c2nc(N)ncc2Oc2ccc(OC)cc2)c(O)c1 | i | -8 | 31 | 56* | 21 | 62*
CCc1ccc(NC(=O)N2CCCCCC2)cc1 | i | 20 | 5 | 15 | 0 | /
CCc1cc2c(NC(Cc3ccccc3)C(=O)O)nc(C)nc2s1 (stereo not given) | i | 3 | 16 | 2 | -3 | /
COc1ccc(/C=C/C2=Nc3ccccc3NC(C)(C)C2)cc1OC | i | 9 | 13 | 51* | 19 | 43*
COc1cccc(/C(C)=N/Nc2ccc(S(=O)(=O)N3CCCCC3)cn2)c1 | / | -32 | 39 | 51* | 27 | 44*
Cc1csc2c(N3CCN(C(=O)Nc4ccc(Cl)c(Cl)c4)CC3)ncnc12 | i | 6 | 19 | 67* | 27 | 50*

Screening results as filed in PubChem BioAssay.
